Measured values reported in the supplement of paper PMC6522484.
± gives the standard deviation of the averaged measurements.

Experiments:
DLD1 [1] = test: cell viability (CellTiter-Glo) relative to plate median (fraction of plate median); higher = more viable cells; conditions: 5 µM; treatment time 24 h; reporter: 7TFP
Outline: (§1)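 Cells were seeded in 384-well plates; these were colorectal cancer lines stably transduced with lentiviral 7TFP or TCF4/Wnt firefly luciferase reporters. After 24 h, library compounds went in at a final 5 µM, and exposure lasted 24 h. Parallel plates were then read for firefly luciferase or CellTiterGlo luminescence, each well normalised to its plate median, with two independent replicates averaged.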

HCT116 = test: as above; conditions: 5 µM; treatment time 24 h; reporter: TCF4/Wnt
Outline: as §1

SW480 [2] = test: as above; conditions: 5 µM; treatment time 24 h; reporter: 7TFP
Outline: as §1

DLD1 [3] = test: TCF/Wnt firefly luciferase reporter signal relative to plate median (fraction of plate median); higher = higher Wnt reporter signal; conditions: 5 µM; treatment time 24 h; reporter: 7TFP
Outline: as §1

SW480 [4] = test: as above; conditions: 5 µM; treatment time 24 h; reporter: 7TFP
Outline: as §1

C[C@]12CCC(=O)C=C1CC[C@@H]1[C@@H]2C(=O)C[C@@]2(C)[C@H]1CC[C@]2(O)C(=O)CO
cell viability (DLD1 [1]): 0.888 ± 0.14
cell viability (HCT116): 1.02 ± 0.12
cell viability (SW480 [2]): 0.957 ± 0.0057
TCF/Wnt firefly luciferase reporter signal (DLD1 [3]): 0.914 ± 0.093
TCF/Wnt firefly luciferase reporter signal (SW480 [4]): 0.761 ± 0.013

COC(=O)[C@@H]1OC(=O)C2OC23[C@@]1(C)CCC1[C@@]2(C)CCC(=O)C(C)(C)C2C[C@@H](OC(C)=O)[C@]13C (stereo not given in full)
cell viability (DLD1 [1]): 0.993 ± 0.011
cell viability (HCT116): 1.07 ± 0.078
cell viability (SW480 [2]): 1.01 ± 0.017
TCF/Wnt firefly luciferase reporter signal (DLD1 [3]): 0.86 ± 0.037
TCF/Wnt firefly luciferase reporter signal (SW480 [4]): 1.03 ± 0.046

OC[C@H]1O[C@@](CO)(O[C@H]2O[C@H](CO)[C@@H](O)[C@H](O)[C@H]2O)[C@@H](O[C@H]2O[C@H](CO)[C@@H](O)[C@H](O)[C@H]2O)[C@@H]1O
cell viability (DLD1 [1]): 1.01 ± 0.047
cell viability (HCT116): 1.05 ± 0.014
cell viability (SW480 [2]): 1 ± 0.025
TCF/Wnt firefly luciferase reporter signal (DLD1 [3]): 0.9905 ± 0.0078
TCF/Wnt firefly luciferase reporter signal (SW480 [4]): 0.989 ± 0.073

N[C@@H](CSCSC[C@H](N)C(=O)O)C(=O)O
cell viability (DLD1 [1]): 0.966 ± 0.013
cell viability (HCT116): 0.915 ± 0.022
cell viability (SW480 [2]): 0.9935 ± 0.0092
TCF/Wnt firefly luciferase reporter signal (DLD1 [3]): 1.05 ± 0.014
TCF/Wnt firefly luciferase reporter signal (SW480 [4]): 0.934 ± 0.048

O=C(O)C1(C(=O)O)CCC1.[NH2-].[NH2-].[Pt+2]
cell viability (DLD1 [1]): 1.02 ± 0.059
cell viability (HCT116): 1.08 ± 0.15
cell viability (SW480 [2]): 0.97 ± 0.028
TCF/Wnt firefly luciferase reporter signal (DLD1 [3]): 1.15 ± 0.099
TCF/Wnt firefly luciferase reporter signal (SW480 [4]): 1 ± 0.039

C=C(C)[C@@H]1CC[C@]2(C(=O)O)CC[C@]3(C)[C@H](C[C@H]4OC(=O)C[C@@H](O)[C@]5(C)[C@@H]4[C@@]3(C)CC[C@H]5C(=C)C)[C@@H]12 [Chiisanogenin (12)]
cell viability (DLD1 [1]): 0.9945 ± 0.00071
cell viability (HCT116): 1.02 ± 0.12
cell viability (SW480 [2]): 0.968 ± 0.023
TCF/Wnt firefly luciferase reporter signal (DLD1 [3]): 1.11 ± 0.028
TCF/Wnt firefly luciferase reporter signal (SW480 [4]): 1.12 ± 0.028

O=C(/C=C/c1ccccc1)c1ccc(O[C@@H]2O[C@H](CO)[C@@H](O)[C@H](O)[C@H]2O)cc1O
cell viability (DLD1 [1]): 0.947 ± 0.022
cell viability (HCT116): 0.83 ± 0.04
cell viability (SW480 [2]): 0.978 ± 0.018
TCF/Wnt firefly luciferase reporter signal (DLD1 [3]): 1.02 ± 0.036
TCF/Wnt firefly luciferase reporter signal (SW480 [4]): 1.13 ± 0.057

COc1ccc(/C=C/C(=O)c2ccc(O)cc2O)cc1OC
cell viability (DLD1 [1]): 0.955 ± 0.046
cell viability (HCT116): 1.04 ± 0.035
cell viability (SW480 [2]): 1.08 ± 0.042
TCF/Wnt firefly luciferase reporter signal (DLD1 [3]): 1.03
TCF/Wnt firefly luciferase reporter signal (SW480 [4]): 0.986 ± 0.062

CC(=O)O[C@H]1CC[C@]2(C)[C@H]3CC[C@]4(C)C(=CC[C@@]5(C(=O)O)CCC(C)(C)C[C@H]54)[C@]3(C)CC[C@H]2C1(C)C [3-Acetylaleuritolic acid]
cell viability (DLD1 [1]): 1.01 ± 0.11
cell viability (HCT116): 1.04 ± 0.11
cell viability (SW480 [2]): 1.01 ± 0.044
TCF/Wnt firefly luciferase reporter signal (DLD1 [3]): 0.879 ± 0.0085
TCF/Wnt firefly luciferase reporter signal (SW480 [4]): 1.02 ± 0.06

O=c1c(O)c(-c2ccc(O)c(O)c2)oc2cc(O)ccc12
cell viability (DLD1 [1]): 0.989 ± 0.073
cell viability (HCT116): 0.948 ± 0.028
cell viability (SW480 [2]): 0.969 ± 0.019
TCF/Wnt firefly luciferase reporter signal (DLD1 [3]): 1.01 ± 0.097
TCF/Wnt firefly luciferase reporter signal (SW480 [4]): 0.923 ± 0.11

COc1ccc(CN(CCN(C)C)c2ncccn2)cc1
cell viability (DLD1 [1]): 0.994 ± 0.0057
cell viability (HCT116): 0.969 ± 0.086
cell viability (SW480 [2]): 1 ± 0.055
TCF/Wnt firefly luciferase reporter signal (DLD1 [3]): 0.9635 ± 0.00071
TCF/Wnt firefly luciferase reporter signal (SW480 [4]): 0.931 ± 0.021

NCCS
cell viability (DLD1 [1]): 1.02 ± 0.014
cell viability (HCT116): 1.07 ± 0.12
cell viability (SW480 [2]): 1.035 ± 0.0071
TCF/Wnt firefly luciferase reporter signal (DLD1 [3]): 1.21 ± 0.021
TCF/Wnt firefly luciferase reporter signal (SW480 [4]): 1.16 ± 0.092

O=C1C=C(O)C(=O)c2ccccc21
cell viability (DLD1 [1]): 1.025 ± 0.0071
cell viability (HCT116): 1.06 ± 0.035
cell viability (SW480 [2]): 1.02 ± 0.047
TCF/Wnt firefly luciferase reporter signal (DLD1 [3]): 0.947 ± 0.09
TCF/Wnt firefly luciferase reporter signal (SW480 [4]): 0.985 ± 0.11

CN(C)CCN(Cc1ccccc1)c1ccccn1
cell viability (DLD1 [1]): 0.9435 ± 0.0078
cell viability (HCT116): 0.925 ± 0.13
cell viability (SW480 [2]): 1 ± 0.022
TCF/Wnt firefly luciferase reporter signal (DLD1 [3]): 1 ± 0.25
TCF/Wnt firefly luciferase reporter signal (SW480 [4]): 1.03 ± 0.05

Cc1cc(OC(=O)c2c(C)cc(O)cc2O)cc(O)c1C(=O)O
cell viability (DLD1 [1]): 1.08 ± 0.099
cell viability (HCT116): 1.03 ± 0.035
cell viability (SW480 [2]): 1.1 ± 0.071
TCF/Wnt firefly luciferase reporter signal (DLD1 [3]): 1.03 ± 0.18
TCF/Wnt firefly luciferase reporter signal (SW480 [4]): 1.06 ± 0.05

O=C(O)CCC(=O)c1ccc(-c2ccccc2)cc1
cell viability (DLD1 [1]): 1.04 ± 0.073
cell viability (HCT116): 0.947 ± 0.12
cell viability (SW480 [2]): 0.962 ± 0.018
TCF/Wnt firefly luciferase reporter signal (DLD1 [3]): 1 ± 0.095
TCF/Wnt firefly luciferase reporter signal (SW480 [4]): 1.04

C[C@H]1C[C@@H]2[C@H]([C@@H](O)C[C@@]3(C)[C@H]2CC[C@]3(O)C(=O)CO)[C@@]2(C)C=CC(=O)C=C12
cell viability (DLD1 [1]): 1.01 ± 0.029
cell viability (HCT116): 1.02 ± 0.056
cell viability (SW480 [2]): 1.04 ± 0.014
TCF/Wnt firefly luciferase reporter signal (DLD1 [3]): 0.9235 ± 0.005
TCF/Wnt firefly luciferase reporter signal (SW480 [4]): 1.02 ± 0.062

C1N2CN3CN1CN(C2)C3
cell viability (DLD1 [1]): 1.04 ± 0.085
cell viability (HCT116): 1.08 ± 0.12
cell viability (SW480 [2]): 0.978 ± 0.028
TCF/Wnt firefly luciferase reporter signal (DLD1 [3]): 0.985 ± 0.05
TCF/Wnt firefly luciferase reporter signal (SW480 [4]): 1.02 ± 0.028

COc1ccc(C(=O)O)c(O)c1OC
cell viability (DLD1 [1]): 0.991 ± 0.055
cell viability (HCT116): 0.977 ± 0.12
cell viability (SW480 [2]): 0.9195 ± 0.00071
TCF/Wnt firefly luciferase reporter signal (DLD1 [3]): 0.803 ± 0.069
TCF/Wnt firefly luciferase reporter signal (SW480 [4]): 0.905 ± 0.19

COc1cc2c3cc1Oc1cc(ccc1O)C[C@@H]1c4c(cc(OC)c(O)c4Oc4ccc(cc4)C[C@@H]3N(C)CC2)CC[N+]1(C)C
cell viability (DLD1 [1]): 0.992 ± 0.012
cell viability (HCT116): 1.01 ± 0.1
cell viability (SW480 [2]): 1.01 ± 0.045
TCF/Wnt firefly luciferase reporter signal (DLD1 [3]): 0.977 ± 0.089
TCF/Wnt firefly luciferase reporter signal (SW480 [4]): 1.07 ± 0.05

CC1=C(C(=O)O)N2C(=O)[C@@H](NC(=O)[C@H](N)C3=CCC=CC3)[C@H]2SC1
cell viability (DLD1 [1]): 0.978 ± 0.073
cell viability (HCT116): 0.958 ± 0.018
cell viability (SW480 [2]): 0.948 ± 0.021
TCF/Wnt firefly luciferase reporter signal (DLD1 [3]): 1.01 ± 0.09
TCF/Wnt firefly luciferase reporter signal (SW480 [4]): 1.02 ± 0.021

COc1ccc(-c2coc3cc(O)ccc3c2=O)c(OC)c1O
cell viability (DLD1 [1]): 1.01 ± 0.021
cell viability (HCT116): 1.03 ± 0.063
cell viability (SW480 [2]): 0.966 ± 0.076
TCF/Wnt firefly luciferase reporter signal (DLD1 [3]): 0.852 ± 0.047
TCF/Wnt firefly luciferase reporter signal (SW480 [4]): 0.975 ± 0.025

Cc1noc(NS(=O)(=O)c2ccc(N)cc2)c1C
cell viability (DLD1 [1]): 0.904 ± 0.0057
cell viability (HCT116): 1.04 ± 0.13
cell viability (SW480 [2]): 0.915 ± 0.044
TCF/Wnt firefly luciferase reporter signal (DLD1 [3]): 1.02 ± 0.076
TCF/Wnt firefly luciferase reporter signal (SW480 [4]): 0.984 ± 0.079

CN[C@@H]1[C@H](O[C@H]2[C@H](O[C@H]3[C@H](O)[C@@H](O)[C@H](N=C(N)N)[C@@H](O)[C@@H]3N=C(N)N)O[C@@H](C)[C@]2(O)C=O)O[C@@H](CO)[C@H](O)[C@H]1O
cell viability (DLD1 [1]): 0.962 ± 0.097
cell viability (HCT116): 0.936 ± 0.044
cell viability (SW480 [2]): 1.07 ± 0.078
TCF/Wnt firefly luciferase reporter signal (DLD1 [3]): 0.817 ± 0.0014
TCF/Wnt firefly luciferase reporter signal (SW480 [4]): 0.935 ± 0.0028

CN(C)CCc1c[nH]c2ccc(CS(=O)(=O)N3CCCC3)cc12
cell viability (DLD1 [1]): 0.875 ± 0.04
cell viability (HCT116): 0.929 ± 0.088
cell viability (SW480 [2]): 0.999 ± 0.086
TCF/Wnt firefly luciferase reporter signal (DLD1 [3]): 1.17 ± 0.035
TCF/Wnt firefly luciferase reporter signal (SW480 [4]): 1.06 ± 0.088

O=C(O)CCC(=O)Nc1ccc(S(=O)(=O)Nc2nccs2)cc1
cell viability (DLD1 [1]): 0.9765 ± 0.0064
cell viability (HCT116): 1.02 ± 0.028
cell viability (SW480 [2]): 1.04 ± 0.035
TCF/Wnt firefly luciferase reporter signal (DLD1 [3]): 0.935 ± 0.12
TCF/Wnt firefly luciferase reporter signal (SW480 [4]): 1.03 ± 0.028

CCCCCC(=O)O[C@]1(C(C)=O)CC[C@H]2[C@@H]3CCC4=CC(=O)CC[C@]4(C)[C@H]3CC[C@@]21C
cell viability (DLD1 [1]): 0.993 ± 0.0099
cell viability (HCT116): 1.04 ± 0.057
cell viability (SW480 [2]): 0.972 ± 0.018
TCF/Wnt firefly luciferase reporter signal (DLD1 [3]): 0.979 ± 0.087
TCF/Wnt firefly luciferase reporter signal (SW480 [4]): 1.04 ± 0.021

O=S(=O)(O)CCS
cell viability (DLD1 [1]): 1.01 ± 0.058
cell viability (HCT116): 1.06 ± 0.014
cell viability (SW480 [2]): 1.02 ± 0.054
TCF/Wnt firefly luciferase reporter signal (DLD1 [3]): 1.01 ± 0.19
TCF/Wnt firefly luciferase reporter signal (SW480 [4]): 1.1 ± 0.028

CC(=O)N(c1onc(C)c1C)S(=O)(=O)c1ccc(N)cc1
cell viability (DLD1 [1]): 1.02 ± 0.034
cell viability (HCT116): 1.05 ± 0.19
cell viability (SW480 [2]): 0.935 ± 0.06
TCF/Wnt firefly luciferase reporter signal (DLD1 [3]): 0.933 ± 0.0014
TCF/Wnt firefly luciferase reporter signal (SW480 [4]): 0.985 ± 0.021

C[N+](C)(C)C[C@H](O)CC(=O)[O-]
cell viability (DLD1 [1]): 0.964 ± 0.028
cell viability (HCT116): 0.976 ± 0.022
cell viability (SW480 [2]): 0.965 ± 0.014
TCF/Wnt firefly luciferase reporter signal (DLD1 [3]): 0.921 ± 0.014
TCF/Wnt firefly luciferase reporter signal (SW480 [4]): 0.961 ± 0.069
